Key:
Experiment in all cases: DAPPL (digital affinity profiling via proximity ligation, sequencing); 10 mM Tris-HCl pH 7.5, 50 mM NaCl, 1 mM DTT, 4% glycerol, room temperature, 30 min; GST-TFs on glutathione beads, 16-mer random dsDNA library, 0.1% formaldehyde crosslink after washing; high values mean tight binding
FEV = biological target: T1, FEV (Homo sapiens, UniProt Q99581 1-238); conditions: protein: recombinant; tags: N-terminal GST; dsDNA, one strand shown
T1 sequence: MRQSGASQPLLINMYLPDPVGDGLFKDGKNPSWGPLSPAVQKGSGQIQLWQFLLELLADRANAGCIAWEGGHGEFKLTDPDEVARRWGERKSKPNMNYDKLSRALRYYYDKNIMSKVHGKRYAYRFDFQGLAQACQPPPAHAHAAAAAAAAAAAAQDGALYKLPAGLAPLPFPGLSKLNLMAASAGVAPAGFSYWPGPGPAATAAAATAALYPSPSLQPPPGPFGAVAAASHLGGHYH
In short: (§1)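 In yeast, human transcription factors were expressed with a GST fusion, then pulled down on glutathione beads and given DNA barcodes. Pooled with a tag-only sample, they were exposed to 200 nmole of a 16-mer random double-stranded DNA library (Tris/NaCl/DTT/glycerol buffer, room temperature, 30 min), washed, crosslinked with 0.1% formaldehyde, proximity-ligated using BsaI/T4 ligase for 1 h at 37 °C, PCR-amplified and read on an Illumina NextSeq500. Each hexamer's frequency of reads for a factor, divided by the matching frequency for the tag-only sample, gives the binding signal.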

ETV5 = ETV5 (Homo sapiens, UniProt P41161 1-510); conditions: protein: recombinant; tags: N-terminal GST; dsDNA, one strand shown
In short: as §1

HSF1 = HSF1 (Homo sapiens, UniProt Q00613 1-529); conditions: protein: recombinant; tags: N-terminal GST; chain copies: 3; dsDNA, one strand shown
In short: as §1

SPIC = biological target: T2, SPIC (Homo sapiens, UniProt Q8N5J4 1-248); conditions: protein: recombinant; tags: N-terminal GST; dsDNA, one strand shown
T2 sequence: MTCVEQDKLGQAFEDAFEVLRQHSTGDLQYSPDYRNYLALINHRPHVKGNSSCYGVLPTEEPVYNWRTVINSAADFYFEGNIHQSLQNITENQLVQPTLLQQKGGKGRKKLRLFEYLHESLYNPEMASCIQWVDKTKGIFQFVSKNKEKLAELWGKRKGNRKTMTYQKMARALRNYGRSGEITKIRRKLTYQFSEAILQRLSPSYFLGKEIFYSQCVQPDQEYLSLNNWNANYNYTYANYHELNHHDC
In short: as §1

ELF4 = ELF4 (Homo sapiens, UniProt Q99607 1-663); conditions: protein: recombinant; tags: N-terminal GST; dsDNA, one strand shown
In short: as §1

ELK4 = biological target: T3, ELK4 (Homo sapiens, UniProt P28324-2 1-405); conditions: protein: recombinant; tags: N-terminal GST; dsDNA, one strand shown
T3 sequence: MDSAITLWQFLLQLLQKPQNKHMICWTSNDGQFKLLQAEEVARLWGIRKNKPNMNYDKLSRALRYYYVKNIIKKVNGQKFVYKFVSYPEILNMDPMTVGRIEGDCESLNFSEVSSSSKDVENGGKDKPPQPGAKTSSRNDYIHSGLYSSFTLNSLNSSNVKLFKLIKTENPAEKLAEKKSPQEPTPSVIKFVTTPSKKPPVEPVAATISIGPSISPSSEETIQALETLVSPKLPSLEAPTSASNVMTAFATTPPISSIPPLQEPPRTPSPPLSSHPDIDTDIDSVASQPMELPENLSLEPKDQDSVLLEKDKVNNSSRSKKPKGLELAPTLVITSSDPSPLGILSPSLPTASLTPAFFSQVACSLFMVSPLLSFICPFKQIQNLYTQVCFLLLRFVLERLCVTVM
In short: as §1

ETV2 = biological target: T4, ETV2 (Homo sapiens, UniProt O00321 1-342); conditions: protein: recombinant; tags: N-terminal GST; dsDNA, one strand shown
T4 sequence: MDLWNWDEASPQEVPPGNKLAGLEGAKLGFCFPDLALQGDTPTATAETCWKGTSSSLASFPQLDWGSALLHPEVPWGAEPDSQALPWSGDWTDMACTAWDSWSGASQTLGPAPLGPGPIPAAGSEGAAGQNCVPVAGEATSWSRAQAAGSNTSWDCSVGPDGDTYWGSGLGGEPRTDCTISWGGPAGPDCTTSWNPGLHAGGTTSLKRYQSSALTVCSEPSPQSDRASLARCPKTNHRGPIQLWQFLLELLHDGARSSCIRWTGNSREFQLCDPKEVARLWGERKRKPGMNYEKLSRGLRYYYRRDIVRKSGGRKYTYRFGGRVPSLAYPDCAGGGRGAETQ
In short: as §1

ELF3 = biological target: T5, ELF3 (Homo sapiens, UniProt P78545 1-371); conditions: protein: recombinant; tags: N-terminal GST; dsDNA, one strand shown
T5 sequence: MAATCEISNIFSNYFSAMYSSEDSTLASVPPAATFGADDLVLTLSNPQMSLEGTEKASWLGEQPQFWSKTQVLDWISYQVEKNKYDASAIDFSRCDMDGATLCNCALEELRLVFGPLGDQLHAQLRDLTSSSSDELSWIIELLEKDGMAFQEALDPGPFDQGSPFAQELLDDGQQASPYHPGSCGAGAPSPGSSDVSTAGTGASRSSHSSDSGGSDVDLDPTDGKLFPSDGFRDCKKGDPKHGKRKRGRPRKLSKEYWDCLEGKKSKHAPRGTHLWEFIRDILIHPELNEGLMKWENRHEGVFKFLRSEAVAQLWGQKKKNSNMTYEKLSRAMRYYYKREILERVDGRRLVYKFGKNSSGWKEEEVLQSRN
In short: as §1

CRX = CRX (Homo sapiens, UniProt O43186 1-299); conditions: protein: recombinant; tags: N-terminal GST; dsDNA, one strand shown
In short: as §1

ETV1 = ETV1 (Homo sapiens, UniProt P50549 1-477); conditions: protein: recombinant; tags: N-terminal GST; dsDNA, one strand shown
In short: as §1

ERF = biological target: T6, ERF (Homo sapiens, UniProt P50548 1-548); conditions: protein: recombinant; tags: N-terminal GST; dsDNA, one strand shown
T6 sequence: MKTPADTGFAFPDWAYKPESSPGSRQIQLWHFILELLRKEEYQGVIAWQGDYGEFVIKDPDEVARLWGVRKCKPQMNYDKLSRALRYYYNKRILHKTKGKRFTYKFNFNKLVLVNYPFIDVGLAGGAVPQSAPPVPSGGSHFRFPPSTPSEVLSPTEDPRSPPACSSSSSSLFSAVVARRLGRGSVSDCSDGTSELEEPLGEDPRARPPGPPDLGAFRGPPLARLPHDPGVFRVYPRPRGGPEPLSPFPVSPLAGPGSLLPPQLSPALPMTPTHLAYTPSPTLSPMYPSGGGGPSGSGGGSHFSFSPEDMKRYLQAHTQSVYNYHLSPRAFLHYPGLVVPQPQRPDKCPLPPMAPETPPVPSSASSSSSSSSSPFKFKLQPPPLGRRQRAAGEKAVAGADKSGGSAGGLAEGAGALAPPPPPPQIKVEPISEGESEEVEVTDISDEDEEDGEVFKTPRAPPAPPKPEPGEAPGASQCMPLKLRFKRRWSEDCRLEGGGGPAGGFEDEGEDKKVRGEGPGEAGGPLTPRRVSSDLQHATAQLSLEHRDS
In short: as §1

ETV3L = biological target: T7, ETV3L (Homo sapiens, UniProt Q6ZN32 1-361); conditions: protein: recombinant; tags: N-terminal GST; dsDNA, one strand shown
T7 sequence: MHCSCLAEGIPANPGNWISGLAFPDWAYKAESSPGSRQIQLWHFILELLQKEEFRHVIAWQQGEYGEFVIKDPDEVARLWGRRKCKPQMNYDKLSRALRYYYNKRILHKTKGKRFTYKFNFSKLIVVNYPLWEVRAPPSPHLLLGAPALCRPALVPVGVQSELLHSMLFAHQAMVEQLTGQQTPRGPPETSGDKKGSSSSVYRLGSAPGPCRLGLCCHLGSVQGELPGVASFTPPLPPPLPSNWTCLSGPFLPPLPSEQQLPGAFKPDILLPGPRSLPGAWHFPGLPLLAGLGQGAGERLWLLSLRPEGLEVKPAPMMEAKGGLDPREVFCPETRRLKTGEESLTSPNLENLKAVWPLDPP
In short: as §1

ETS2 = biological target: T8, ETS2 (Homo sapiens, UniProt P15036 1-469); conditions: protein: recombinant; tags: N-terminal GST; dsDNA, one strand shown
T8 sequence: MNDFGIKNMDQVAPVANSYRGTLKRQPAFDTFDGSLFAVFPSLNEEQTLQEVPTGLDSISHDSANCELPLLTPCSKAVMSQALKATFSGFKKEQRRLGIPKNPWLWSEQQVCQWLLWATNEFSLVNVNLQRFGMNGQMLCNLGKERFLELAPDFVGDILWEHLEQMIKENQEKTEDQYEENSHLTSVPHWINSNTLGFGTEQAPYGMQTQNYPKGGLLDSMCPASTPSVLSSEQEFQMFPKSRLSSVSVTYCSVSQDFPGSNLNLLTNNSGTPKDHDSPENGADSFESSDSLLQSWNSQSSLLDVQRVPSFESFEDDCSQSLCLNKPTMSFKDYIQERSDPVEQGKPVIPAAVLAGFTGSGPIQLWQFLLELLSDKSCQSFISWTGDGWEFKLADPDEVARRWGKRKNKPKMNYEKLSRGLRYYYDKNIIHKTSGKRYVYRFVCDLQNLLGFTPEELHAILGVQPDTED
In short: as §1

SPDEF = biological target: T9, SPDEF (Homo sapiens, UniProt O95238 1-335); conditions: protein: recombinant; tags: N-terminal GST; dsDNA, one strand shown
T9 sequence: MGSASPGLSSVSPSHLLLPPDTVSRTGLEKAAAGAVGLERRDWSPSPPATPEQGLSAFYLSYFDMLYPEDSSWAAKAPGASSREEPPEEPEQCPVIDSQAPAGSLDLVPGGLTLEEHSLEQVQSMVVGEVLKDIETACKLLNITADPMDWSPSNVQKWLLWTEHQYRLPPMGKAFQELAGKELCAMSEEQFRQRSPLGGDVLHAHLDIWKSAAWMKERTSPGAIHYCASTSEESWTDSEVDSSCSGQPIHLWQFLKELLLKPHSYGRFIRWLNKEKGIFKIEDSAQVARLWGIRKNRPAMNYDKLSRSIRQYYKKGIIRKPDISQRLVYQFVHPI
In short: as §1

ETV7 = biological target: T10, ETV7 (Homo sapiens, UniProt Q9Y603 1-341); conditions: protein: recombinant; tags: N-terminal GST; dsDNA, one strand shown
T10 sequence: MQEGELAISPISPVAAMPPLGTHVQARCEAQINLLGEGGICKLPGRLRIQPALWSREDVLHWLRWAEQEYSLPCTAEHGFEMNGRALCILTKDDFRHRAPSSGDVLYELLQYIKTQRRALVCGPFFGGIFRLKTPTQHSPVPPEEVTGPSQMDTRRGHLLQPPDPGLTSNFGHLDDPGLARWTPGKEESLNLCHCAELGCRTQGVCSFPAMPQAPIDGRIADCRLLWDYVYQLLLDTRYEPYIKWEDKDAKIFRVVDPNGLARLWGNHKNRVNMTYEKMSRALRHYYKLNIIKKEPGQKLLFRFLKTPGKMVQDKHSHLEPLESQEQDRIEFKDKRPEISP
In short: as §1

ELF5 = biological target: T11, ELF5 (Homo sapiens, UniProt Q9UKW6-2 1-255); conditions: protein: recombinant; tags: N-terminal GST; dsDNA, one strand shown
T11 sequence: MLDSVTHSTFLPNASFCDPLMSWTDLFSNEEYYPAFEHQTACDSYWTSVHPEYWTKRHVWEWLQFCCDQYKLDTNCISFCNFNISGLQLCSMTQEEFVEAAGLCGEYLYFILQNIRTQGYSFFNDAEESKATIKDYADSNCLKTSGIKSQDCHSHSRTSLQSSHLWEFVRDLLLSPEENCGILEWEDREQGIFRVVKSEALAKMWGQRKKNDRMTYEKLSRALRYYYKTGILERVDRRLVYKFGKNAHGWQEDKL
In short: as §1

ETV3 = biological target: T12, ETV3 (Homo sapiens, UniProt P41162-2 1-143); conditions: protein: recombinant; tags: N-terminal GST; dsDNA, one strand shown
T12 sequence: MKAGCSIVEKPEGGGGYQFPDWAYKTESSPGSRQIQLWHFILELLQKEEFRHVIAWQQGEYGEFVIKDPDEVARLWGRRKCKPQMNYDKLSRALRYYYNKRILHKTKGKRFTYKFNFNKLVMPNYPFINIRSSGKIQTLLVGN
In short: as §1

ETV6 = ETV6 (Homo sapiens, UniProt P41212 1-452); conditions: protein: recombinant; tags: N-terminal GST; dsDNA, one strand shown
In short: as §1

Sequence of CRX (O43186 whole entry): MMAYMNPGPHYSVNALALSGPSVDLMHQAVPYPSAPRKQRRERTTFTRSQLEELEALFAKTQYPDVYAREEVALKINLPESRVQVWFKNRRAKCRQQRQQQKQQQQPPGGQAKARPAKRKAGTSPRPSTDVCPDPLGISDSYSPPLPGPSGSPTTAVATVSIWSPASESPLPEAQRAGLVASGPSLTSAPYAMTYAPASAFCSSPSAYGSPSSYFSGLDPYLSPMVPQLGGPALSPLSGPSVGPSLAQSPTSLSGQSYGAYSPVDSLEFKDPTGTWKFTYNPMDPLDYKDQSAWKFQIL
Sequence of ELF4 (Q99607 whole entry): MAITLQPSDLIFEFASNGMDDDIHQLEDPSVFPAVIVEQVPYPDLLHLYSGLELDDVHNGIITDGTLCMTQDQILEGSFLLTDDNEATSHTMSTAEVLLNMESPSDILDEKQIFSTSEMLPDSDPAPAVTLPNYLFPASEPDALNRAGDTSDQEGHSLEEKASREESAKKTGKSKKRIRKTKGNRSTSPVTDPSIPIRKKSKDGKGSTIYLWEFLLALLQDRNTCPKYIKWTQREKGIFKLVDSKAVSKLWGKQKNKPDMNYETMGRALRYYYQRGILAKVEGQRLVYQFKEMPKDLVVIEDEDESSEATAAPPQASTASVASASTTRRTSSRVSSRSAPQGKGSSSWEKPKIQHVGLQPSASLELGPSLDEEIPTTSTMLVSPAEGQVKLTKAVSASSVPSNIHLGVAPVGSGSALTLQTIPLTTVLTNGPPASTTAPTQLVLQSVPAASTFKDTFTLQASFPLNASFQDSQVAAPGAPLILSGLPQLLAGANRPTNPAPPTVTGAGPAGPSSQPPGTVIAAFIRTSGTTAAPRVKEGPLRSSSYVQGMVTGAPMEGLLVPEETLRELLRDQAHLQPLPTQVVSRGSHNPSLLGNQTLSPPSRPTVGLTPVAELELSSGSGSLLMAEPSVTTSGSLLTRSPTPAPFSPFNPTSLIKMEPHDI
Sequence of ETV5 (P41161 whole entry): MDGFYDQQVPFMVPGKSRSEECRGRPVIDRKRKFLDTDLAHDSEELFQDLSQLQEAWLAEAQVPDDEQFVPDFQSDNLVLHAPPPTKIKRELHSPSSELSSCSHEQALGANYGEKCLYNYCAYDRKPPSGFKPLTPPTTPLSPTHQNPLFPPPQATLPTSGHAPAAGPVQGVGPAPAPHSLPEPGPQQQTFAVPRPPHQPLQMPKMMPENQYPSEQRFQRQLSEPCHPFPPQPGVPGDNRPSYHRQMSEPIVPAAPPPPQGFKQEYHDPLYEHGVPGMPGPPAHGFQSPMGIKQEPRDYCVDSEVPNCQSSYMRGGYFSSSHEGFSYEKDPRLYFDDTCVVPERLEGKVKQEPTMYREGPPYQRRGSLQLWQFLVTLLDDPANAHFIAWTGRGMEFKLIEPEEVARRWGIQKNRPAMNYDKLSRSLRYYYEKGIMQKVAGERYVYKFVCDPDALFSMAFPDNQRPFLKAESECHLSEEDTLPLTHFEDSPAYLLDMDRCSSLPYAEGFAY
Sequence of ETV1 (P50549 whole entry): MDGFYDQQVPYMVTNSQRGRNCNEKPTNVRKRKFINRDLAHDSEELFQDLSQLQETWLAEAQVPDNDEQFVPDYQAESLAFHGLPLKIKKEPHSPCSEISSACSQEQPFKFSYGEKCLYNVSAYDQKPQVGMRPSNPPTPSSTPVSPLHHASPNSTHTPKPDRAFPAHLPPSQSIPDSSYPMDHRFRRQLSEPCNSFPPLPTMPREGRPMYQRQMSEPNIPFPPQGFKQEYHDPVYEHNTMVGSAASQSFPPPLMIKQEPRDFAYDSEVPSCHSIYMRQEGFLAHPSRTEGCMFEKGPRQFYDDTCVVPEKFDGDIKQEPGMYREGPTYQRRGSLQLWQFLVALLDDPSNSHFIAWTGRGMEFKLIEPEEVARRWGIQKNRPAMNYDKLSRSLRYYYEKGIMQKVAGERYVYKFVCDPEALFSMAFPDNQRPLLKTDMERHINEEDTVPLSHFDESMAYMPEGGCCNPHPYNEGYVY
Sequence of ETV6 (P41212 whole entry): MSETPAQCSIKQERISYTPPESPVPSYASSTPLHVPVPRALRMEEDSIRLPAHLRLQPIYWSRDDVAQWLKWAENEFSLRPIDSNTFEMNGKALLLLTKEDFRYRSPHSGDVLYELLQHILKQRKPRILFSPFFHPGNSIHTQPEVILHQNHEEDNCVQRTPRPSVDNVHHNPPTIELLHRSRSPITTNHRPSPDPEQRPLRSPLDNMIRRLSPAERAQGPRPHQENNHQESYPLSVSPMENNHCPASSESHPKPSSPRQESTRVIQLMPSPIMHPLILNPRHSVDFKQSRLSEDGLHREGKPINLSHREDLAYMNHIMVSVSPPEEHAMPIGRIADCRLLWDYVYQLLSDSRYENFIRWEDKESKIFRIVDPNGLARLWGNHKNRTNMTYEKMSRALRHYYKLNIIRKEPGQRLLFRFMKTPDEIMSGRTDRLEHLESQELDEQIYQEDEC
Sequence of HSF1 (Q00613 whole entry): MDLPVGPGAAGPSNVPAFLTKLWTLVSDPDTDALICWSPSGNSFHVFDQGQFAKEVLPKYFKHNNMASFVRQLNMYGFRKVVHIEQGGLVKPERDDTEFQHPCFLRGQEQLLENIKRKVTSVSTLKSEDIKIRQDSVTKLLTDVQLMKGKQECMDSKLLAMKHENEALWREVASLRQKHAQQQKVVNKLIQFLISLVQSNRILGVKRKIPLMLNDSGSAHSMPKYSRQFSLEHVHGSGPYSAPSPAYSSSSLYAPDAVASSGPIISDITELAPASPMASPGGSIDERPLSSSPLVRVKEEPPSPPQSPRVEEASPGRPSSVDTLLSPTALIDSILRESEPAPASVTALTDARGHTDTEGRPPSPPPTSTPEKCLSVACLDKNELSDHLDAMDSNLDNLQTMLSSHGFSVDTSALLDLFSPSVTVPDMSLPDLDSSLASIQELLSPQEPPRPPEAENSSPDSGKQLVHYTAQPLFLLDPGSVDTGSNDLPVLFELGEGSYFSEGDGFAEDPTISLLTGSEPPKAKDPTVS

Sequence	binding signal (FEV)	binding signal (ETV5)	binding signal (HSF1)	binding signal (SPIC)	binding signal (ELF4)	binding signal (ELK4)	binding signal (ETV2)	binding signal (ELF3)	binding signal (CRX)	binding signal (ETV1)	binding signal (ERF)	binding signal (ETV3L)	binding signal (ETS2)	binding signal (SPDEF)	binding signal (ETV7)	binding signal (ELF5)	binding signal (ETV3)	binding signal (ETV6)
ATTCAC	1.23 fold enrichment (6-mer frequency, TF over GST control)	1.21 fold enrichment (6-mer frequency, TF over GST control)	1.13 fold enrichment (6-mer frequency, TF over GST control)	1.1 fold enrichment (6-mer frequency, TF over GST control)	1.31 fold enrichment (6-mer frequency, TF over GST control)	1.35 fold enrichment (6-mer frequency, TF over GST control)	1.21 fold enrichment (6-mer frequency, TF over GST control)	1.27 fold enrichment (6-mer frequency, TF over GST control)	1.14 fold enrichment (6-mer frequency, TF over GST control)	1.29 fold enrichment (6-mer frequency, TF over GST control)	1.21 fold enrichment (6-mer frequency, TF over GST control)	1.21 fold enrichment (6-mer frequency, TF over GST control)	1.29 fold enrichment (6-mer frequency, TF over GST control)	1.21 fold enrichment (6-mer frequency, TF over GST control)	1.24 fold enrichment (6-mer frequency, TF over GST control)	1.19 fold enrichment (6-mer frequency, TF over GST control)	1.23 fold enrichment (6-mer frequency, TF over GST control)	1.17 fold enrichment (6-mer frequency, TF over GST control)
CCTCGA	1.21 fold enrichment (6-mer frequency, TF over GST control)	1.27 fold enrichment (6-mer frequency, TF over GST control)	1.75 fold enrichment (6-mer frequency, TF over GST control)	1.29 fold enrichment (6-mer frequency, TF over GST control)	1.35 fold enrichment (6-mer frequency, TF over GST control)	1.38 fold enrichment (6-mer frequency, TF over GST control)	1.55 fold enrichment (6-mer frequency, TF over GST control)	1.25 fold enrichment (6-mer frequency, TF over GST control)	1.26 fold enrichment (6-mer frequency, TF over GST control)	1.15 fold enrichment (6-mer frequency, TF over GST control)	1.28 fold enrichment (6-mer frequency, TF over GST control)	1.35 fold enrichment (6-mer frequency, TF over GST control)	1.21 fold enrichment (6-mer frequency, TF over GST control)	1.23 fold enrichment (6-mer frequency, TF over GST control)	1.42 fold enrichment (6-mer frequency, TF over GST control)	1.34 fold enrichment (6-mer frequency, TF over GST control)	1.26 fold enrichment (6-mer frequency, TF over GST control)	1.29 fold enrichment (6-mer frequency, TF over GST control)
